# Data taken from PubChem BioAssay (NCATS).
# Results filed as inconclusive are left out. Entries that show only a call come without a potency. Activity calls are given as the source filed them. Unless noted, calls follow the shape of the full dose curve. Bridge positions count the residues as written; N and C are the ends. Peptide text beside a SMILES is read from it.
# Assays:
# [1] = Primary qHTS for Huh7 cytotoxicity: counterscreen for inhibitors of MERS-S pseudotyped particle cell entry (AID 1479147); conditions: outcome: dose series up to 57.1 µM unless noted
# [2] = Primary qHTS for inhibitors of MERS-S pseudo-typed particle cell entry (AID 1479149); conditions: outcome: dose series up to 57.1 µM unless noted; also: nearly all actives have a fitted effect of over 60% in size
# [3] = Primary qHTS for Vero E6 cytotoxicity: counterscreen for inhibitors of SARS-S pseudo-typed particle cell entry (AID 1479150); conditions: outcome: dose series up to 57.1 µM unless noted
# [4] = Cytotoxicity counterscreen for inhibitors of SARS-CoV-2 cell entry (AID 1645845); conditions: outcome: dose series up to 57.1 µM unless noted; also: nearly all actives have a fitted effect of over 50% in size
# Method in brief: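 48 h compound treatment (after 1 h preincubation), HEK293-ACE2 cells, 37 C/5% CO2; ATP luminescence endpoint; normalized to cell wells and media blanks.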
# [5] = Primary qHTS to identify inhibitors of SARS-CoV-2 cell entry (AID 1645846); conditions: SARS-CoV-2 pseudovirus cell entry assay, luminescence; activity change, negative = inhibition: at 57.1 µM (top of the series) unless noted; also: nearly all actives have a fitted effect of over 45% in size
# Method in brief: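 HEK293 cells stably expressing human ACE2, pre-treated 1 h with compound, then infected with MLV particles pseudotyped with Wuhan-Hu-1 spike (C-terminal 19-aa truncation). Luciferase luminescence after 48 h at 37 °C, normalised to spike PP and bald PP.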
# [6] = KB-8-5-11 P-gp reporter qHTS against the NCATS DSHEA and TCM libraries (AID 1919977; active = well fitted curve in the direction sought with a large enough effect; an effect the other way counts as inactive or inconclusive)
# Method in brief: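 P-gp-overexpressing KB-8-5-11 cells were screened in colchicine-free medium at 500 cells/well, as a titration series. Cells were exposed for 72 h at 37C. Viability was read by CellTiter-Glo luminescence after 30 min at room temperature.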
# [7] = target: Peroxisome proliferator-activated receptor delta (Homo sapiens) (UniProt Q03181); assay: qHTS assay for small molecule agonists of peroxisome proliferator-activated receptor delta signaling (AID 588534)
# Chain of Peroxisome proliferator-activated receptor delta (Homo sapiens) (Q03181 whole entry, looked up): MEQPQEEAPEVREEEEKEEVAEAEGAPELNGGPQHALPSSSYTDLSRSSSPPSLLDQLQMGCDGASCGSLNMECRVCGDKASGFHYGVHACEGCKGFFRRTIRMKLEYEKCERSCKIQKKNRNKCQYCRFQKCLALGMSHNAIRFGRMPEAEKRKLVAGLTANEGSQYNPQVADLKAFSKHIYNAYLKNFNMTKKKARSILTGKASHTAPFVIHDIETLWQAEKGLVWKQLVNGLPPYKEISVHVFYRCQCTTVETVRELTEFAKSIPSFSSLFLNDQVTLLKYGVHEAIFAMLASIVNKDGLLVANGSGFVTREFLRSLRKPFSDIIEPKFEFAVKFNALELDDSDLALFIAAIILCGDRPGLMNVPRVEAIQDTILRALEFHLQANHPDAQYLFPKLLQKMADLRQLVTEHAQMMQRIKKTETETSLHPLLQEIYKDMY
# Method in brief: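 Cell-based beta-lactamase reporter assay run in agonist mode: cells seeded and incubated 5 hrs at 37 C, compounds added and incubated 18 hrs at 37 C. CCF4 dye fluorescence read after 2 hrs at RT; EC50 and efficacy from Hill fits.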
# [8] = target: Glutathione peroxidase 1 (Homo sapiens) (UniProt P07203); assay: Primary qHTS Assay for Inhibitors of Recombinant Selenoprotein Glutathione Peroxidase 1 (GPX1) (AID 1845191; active = well fitted curve in the direction sought with a large enough effect; an effect the other way counts as inactive or inconclusive; also: nearly all actives have a fitted effect of over 65% in size)
# Chain of Glutathione peroxidase 1 (Homo sapiens) (P07203 whole entry, looked up): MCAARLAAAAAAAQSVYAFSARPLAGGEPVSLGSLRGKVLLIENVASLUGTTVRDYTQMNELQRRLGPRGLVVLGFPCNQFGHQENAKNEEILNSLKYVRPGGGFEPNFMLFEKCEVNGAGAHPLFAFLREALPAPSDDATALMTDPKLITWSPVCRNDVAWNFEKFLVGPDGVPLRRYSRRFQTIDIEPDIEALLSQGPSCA
# Method in brief: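 10 nM GPX1 + cpd, 30 min RT; start w/ 1 mM GSH, 0.5 mM cumene hydroperoxide, 0.5 mM NADPH, 100 nM GR, 0.01% BSA; buffer 50 mM Tris-HCl pH 7.5, 2 mM EDTA, 150 mM NaCl; Fl 340/450, 0 & 15 min.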
# [9] = target: Phospholipid hydroperoxide glutathione peroxidase GPX4 (Homo sapiens) (UniProt P36969); assay: Primary qHTS Assay for Inhibitors of Recombinant Selenoprotein Glutathione Peroxidase 4 (GPX4) (AID 1845192; active = well fitted curve in the direction sought with a large enough effect; an effect the other way counts as inactive or inconclusive; also: nearly all actives have a fitted effect of over 65% in size)
# Chain of Phospholipid hydroperoxide glutathione peroxidase GPX4 (Homo sapiens) (P36969 whole entry, looked up): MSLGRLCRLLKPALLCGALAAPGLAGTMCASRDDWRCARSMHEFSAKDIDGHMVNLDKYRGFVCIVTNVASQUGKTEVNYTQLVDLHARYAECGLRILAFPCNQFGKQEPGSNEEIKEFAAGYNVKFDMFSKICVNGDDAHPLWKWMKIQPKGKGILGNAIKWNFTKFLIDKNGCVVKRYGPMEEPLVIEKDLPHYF
# Method in brief: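 NADPH consumption, followed by fluorescence at 340/450 nm between 0 and 15 min, reports GPX4 activity via coupled glutathione reductase (100 nM). Enzyme 200 nM was pre-exposed to compound 30 min; 0.5 mM cumene hydroperoxide and 1 mM GSH served as substrates.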
# [10] = Confirmatory qHTS for VERO E6 Cytotoxicity Assay: Counterscreen for SARS-CoV-2 CPE Assay (AID 1508605); also: nearly all actives have a fitted effect of over 60% in size
# [11] = Confirmatory qHTS for activators (rescue) of SARS-CoV-2 Cytopathic Effect (CPE) (AID 1508606); also: potency is read from the fitted curve at half-maximal effect; nearly all actives have a fitted effect of over 70% in size
# [12] = target: Alpha-galactosidase (Coffea arabica) (UniProt Q42656); assay: Counterscreen for Glucocerebrosidase Inhibitors: qHTS Assay for Coffee Bean alpha-Galactosidase at pH 4.5 (AID 957; active = well fitted curve in the direction sought with a large enough effect; an effect the other way counts as inactive or inconclusive)
# Chain of Alpha-galactosidase (Coffea arabica) (Q42656 whole entry, looked up): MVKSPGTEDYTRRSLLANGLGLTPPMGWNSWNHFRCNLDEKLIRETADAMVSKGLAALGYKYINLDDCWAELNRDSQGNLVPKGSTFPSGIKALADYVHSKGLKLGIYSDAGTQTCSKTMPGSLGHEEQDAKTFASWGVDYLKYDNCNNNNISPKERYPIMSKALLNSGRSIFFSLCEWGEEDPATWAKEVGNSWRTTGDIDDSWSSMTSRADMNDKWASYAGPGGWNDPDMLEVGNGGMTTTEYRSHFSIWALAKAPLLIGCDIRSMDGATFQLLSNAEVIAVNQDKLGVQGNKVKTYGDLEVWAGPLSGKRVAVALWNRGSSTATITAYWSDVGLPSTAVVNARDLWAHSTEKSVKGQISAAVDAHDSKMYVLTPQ
# Method in brief: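 Green coffee bean enzyme (2 nM final) was incubated with compounds (0.7 nM to 77 uM) and 4-methylumbelliferyl alpha-D-galactopyranoside (80 uM final) in 50 mM citric acid, 0.005% Tween-20, pH 4.5, 20 min at room temperature; AC50 from Hill fits.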
# [13] = Validation screen for inhibitors of Lassa infection (AID 463096)
# [14] = Confirmatory qHTS to identify inhibitors of SARS-CoV-2 cell entry (AID 1645844); also: potency is read from the fitted curve at half-maximal effect; nearly all actives have a fitted effect of over 45% in size
# Method in brief: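 Luminescence from a luciferase reporter, read 48 hr after pseudotyped-particle addition, gives entry signal, normalised to spike-bearing PP wells and bald PP lacking fusion protein wells. Cells are Expi293F stably expressing human ACE2, compound-pretreated 1 hr.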
structure (smiles),measurement,setting,value
"C[C@@H]1NC(=O)[C@@H]2CCCN2C(=O)[C@H](CC(N)=O)NC(=O)[C@@H]2CSSC[C@H](N)C(=O)N[C@H]3CSSC[C@H](NC1=O)C(=O)N[C@@H]([C@@H](C)O)C(=O)NCC(=O)N[C@H](C(=O)N[C@@H](Cc1ccc(O)cc1)C(=O)O)CSSC[C@H](NC(=O)[C@H](Cc1ccc(O)cc1)NC(=O)[C@H](CCC(=O)O)NC3=O)C(=O)N2 (H-CCEYCCNPACTGCY-OH; disulfide 1-6, 2-10, 5-13)",Potency,[1],inactive
same,Potency,[2],inactive
same,Potency,[3],inactive
same,Potency,[4],inactive
same,"activity change, negative = inhibition",[5],-24.4% [at 27.1 µM]
OCC=Cc1ccccc1,Potency,[1],inactive
same,Potency,[2],inactive
same,Potency,[3],inactive
same,Potency,[4],inactive
same,"activity change, negative = inhibition",[5],-22.7%
same,Potency,[6],inactive
c1ccc2ccccc2c1,outcome,[7],inactive
same,Potency,[1],inactive
same,Potency,[2],inactive
same,Potency,[3],inactive
same,Potency,[4],inactive
same,Potency,[5],inactive
CCCCCCCCCCCCNCCNCCNCC(=O)O,Potency,[1],inactive
same,Potency,[2],inactive
same,Potency,[3],inactive
same,Potency,[4],inactive
same,"activity change, negative = inhibition",[5],-24.3% [at 27.1 µM]
same,Potency,[8],inactive
same,Potency,[9],inactive
CN(C)CCC=C1c2ccccc2C(C)(C)c2ccccc21,Potency,[1],inactive
same,Potency,[3],inactive
same,Potency,[10],inactive
same,Potency,[11],10 µM (active)
same,Potency,[4],inactive
N#Cc1ccc2[nH]cc(CCCCN3CCN(c4ccc5oc(C(N)=O)cc5c4)CC3)c2c1,Potency,[1],inactive
same,Potency,[3],inactive
same,Potency,[10],inactive
same,Potency,[4],inactive
CN[C@@H]1[C@@H](O[C@H]2O[C@H](CO)[C@@H](N)[C@H](O)[C@H]2O)O[C@H]2C[C@@H](N)[C@H](O[C@H]3[C@H](O)[C@@H](O)[C@H](N)C[C@@H]3N)O[C@@H]2[C@@H]1O,Potency,[1],inactive
same,Potency,[2],inactive
same,Potency,[4],inactive
same,"activity change, negative = inhibition",[5],-26.5%
Cc1cc(C2=NOC(c3cc(Cl)cc(Cl)c3)(C(F)(F)F)C2)ccc1C(=O)NCC(=O)NCC(F)(F)F (centres undefined),Potency,[1],inactive
same,Potency,[2],inactive
same,Potency,[3],inactive
same,Potency,[4],inactive
same,Potency,[8],inactive
CC[N+](C)(C)Cc1ccccc1Br,outcome,[12],inactive
same,Potency,[13],inactive
same,Potency,[1],inactive
same,Potency,[2],inactive
same,Potency,[4],inactive
O=S(=O)(O)c1ccc2c(N=Nc3ccc(S(=O)(=O)O)c4ccccc34)c(O)c(S(=O)(=O)O)cc2c1,Potency,[1],inactive
same,Potency,[2],inactive
same,"activity change, negative = inhibition",[5],-21.2%
CC(CN1c2ccccc2Sc2ccc(S(=O)(=O)N(C)C)cc21)N(C)C (centres undefined),Potency,[1],inactive
same,Potency,[3],inactive
same,Potency,[10],inactive
same,Potency,[14],39.3 µM (active)
